Test systems include NCI-H23 lung; NCI-H226 lung; NCI-H322M lung; HOP-62 NSCLC; NCI-H460 lung; HOP-92 NSCLC; A549/ATCC NSCLC; 786-0 renal; COLO 205 colon; DU-145 prostate; K-562 leukemia; MALME-3M melanoma; MDA-MB-231 breast; RXF 393 renal; SF-268 CNS; SF-295 CNS; SF-539 CNS; UACC-257 melanoma; M14 melanoma; NCI-H522 lung.
Holding throughout (assay): NCI-60 one-dose screen, 48 h (100 = growth as untreated, 0 = no growth, -100 = all killed)
Settings in all cases: 10 µM unless noted

The panel holds about 83,000 compounds, 20% with a hit somewhere; the sample as a whole holds those more often.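 In brief: 96-well plates, 48 h treatment, single concentration, percent growth endpoint.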 A number with no mark means an inactive call. The source made the active and inactive calls. The calls were made as follows: active = growth percent below 10; inactive = the rest.

As to `O=C1C=C[C@]2(C[C@@H](c3cccc(C(F)(F)F)c3)O[C@@H](c3cccc(C(F)(F)F)c3)O2)O1`, the growth in the experiment with NCI-H23 lung was 50.1%; in the experiment with NCI-H226 lung it was -72.7% (active); in the experiment on NCI-H322M lung it was 74.3%; with HOP-62 NSCLC it was 4.06% (active); in the experiment on NCI-H460 lung, 1.85% (active); with HOP-92 NSCLC it was -5.73% (active). Also, the growth with A549/ATCC NSCLC is 27.3%; in the experiment on 786-0 renal, -88.8% (active); with COLO 205 colon, 12.1%; in the experiment with DU-145 prostate, 28.7%; with K-562 leukemia, -4.01% (active); with MALME-3M melanoma it was 36.4%. The growth in the experiment on MDA-MB-231 breast was -57.2% (active); in the experiment on RXF 393 renal it was -0.258% (active); in the experiment on SF-268 CNS, -27.1% (active); in the experiment with SF-295 CNS, 46.1%; with SF-539 CNS, -69.6% (active); in the experiment with UACC-257 melanoma, 59.6%. For the same compound, the growth in the experiment on M14 melanoma is 44.8%.

In the case of `Cc1cc(=O)[nH]c(N=Nc2c(O)[nH]c3ccccc23)n1`, the growth with NCI-H23 lung was 100%; with NCI-H226 lung, 97.9%; in the experiment on NCI-H322M lung it was 123%; with HOP-62 NSCLC, 119%; in the experiment on NCI-H460 lung it was 105%; in the experiment on HOP-92 NSCLC, 101%. For the same compound, the growth in the experiment with A549/ATCC NSCLC is 103%; with 786-0 renal, 102%; in the experiment on DU-145 prostate it was 117%; in the experiment on K-562 leukemia, 116%; in the experiment on MALME-3M melanoma, 127%; in the experiment on MDA-MB-231 breast, 97.2%. In addition, the growth with RXF 393 renal was 117%; in the experiment with SF-268 CNS, 105%; in the experiment on SF-295 CNS, 114%; with SF-539 CNS, 105%; in the experiment with UACC-257 melanoma, 112%; with M14 melanoma, 100%.

With `S=C(Cc1ccc2c(c1)CCCC2)N1CCOCC1`, the growth is 98.4% with NCI-H23 lung; 110% with NCI-H226 lung; 94.8% in the experiment with NCI-H322M lung; 89.8% in the experiment with HOP-62 NSCLC; 107% in the experiment with NCI-H460 lung; 121% in the experiment with HOP-92 NSCLC. In addition, the growth was 81.3% in the experiment on NCI-H522 lung; 93.2% with A549/ATCC NSCLC; 101% in the experiment on 786-0 renal; 104% in the experiment with DU-145 prostate; 107% in the experiment on K-562 leukemia; 85.6% in the experiment on MALME-3M melanoma. The growth with MDA-MB-231 breast was 103%; with RXF 393 renal, 115%; in the experiment with SF-268 CNS it was 101%; in the experiment on SF-295 CNS it was 104%; with SF-539 CNS, 99.6%; in the experiment with UACC-257 melanoma it was 91.5%. For the same compound, the growth in the experiment with M14 melanoma was 99.5%.

As for `C[C@H]1[C@H]2[C@H]3CC[C@@H]4[C@@]5(C)C/C(=C/c6ccco6)C(=O)C(C)(C)[C@@H]5CC[C@@]4(C)[C@]3(C)CC[C@]23CO[C@]1(C)[C@@H](C(=O)/C=C\c1ccco1)C3`, the growth is 99.6% in the experiment on NCI-H23 lung; 99.6% in the experiment with NCI-H226 lung; 98.4% with NCI-H322M lung; 106% with HOP-62 NSCLC; 107% in the experiment on NCI-H460 lung; 87.1% in the experiment with HOP-92 NSCLC. The growth in the experiment on NCI-H522 lung was 85.7%; in the experiment with A549/ATCC NSCLC, 88.3%; with 786-0 renal, 104%; in the experiment with DU-145 prostate, 111%; in the experiment with K-562 leukemia it was 93.4%; in the experiment on MALME-3M melanoma, 23.5%. Also, the growth was 94.9% in the experiment with MDA-MB-231 breast; 98.4% in the experiment with RXF 393 renal; 97.3% with SF-268 CNS; 107% with SF-295 CNS; 93.8% in the experiment with SF-539 CNS; 31.5% in the experiment with UACC-257 melanoma. Moreover, in the experiment with M14 melanoma, the growth is 60.5%.

Regarding `O=C(COc1ccc(/C=C2\Oc3ccccc3C2=O)cc1)Nc1nc2ccccc2s1`, the growth in the experiment with NCI-H23 lung is 48.5%; in the experiment with NCI-H226 lung it was 98.4%; with NCI-H322M lung it was 118%; in the experiment with HOP-62 NSCLC it was 73.8%; with NCI-H460 lung it was 111%; in the experiment on HOP-92 NSCLC, -90.4% (active). Also, the growth in the experiment on A549/ATCC NSCLC was 68.3%; with 786-0 renal, 49%; in the experiment with COLO 205 colon it was 91.5%; in the experiment with DU-145 prostate, -74.8% (active); with K-562 leukemia, 27.9%; in the experiment with MALME-3M melanoma, 24.5%. The growth in the experiment on MDA-MB-231 breast is 44.8%; in the experiment on RXF 393 renal it was 14.2%; with SF-268 CNS, 13.4%; in the experiment on SF-295 CNS, 628%; in the experiment on SF-539 CNS it was -88.3% (active); in the experiment on UACC-257 melanoma it was 110%. Besides, the growth in the experiment with M14 melanoma is 95.4%.

Regarding `CS(=O)c1cccc(-c2ccc3nc(N)n(-c4ccc(C(F)(F)F)cc4)c(=O)c3c2)c1` (configuration not stated), the growth in the experiment with NCI-H23 lung was 102%; in the experiment with NCI-H226 lung it was 90.9%; with NCI-H322M lung, 103%; with HOP-62 NSCLC, 98%; in the experiment on NCI-H460 lung it was 102%; in the experiment with HOP-92 NSCLC it was 66.1%. For the same compound, the growth with A549/ATCC NSCLC is 93.4%; in the experiment on 786-0 renal, 97.1%; with COLO 205 colon it was 105%; in the experiment on DU-145 prostate, 103%; with K-562 leukemia it was 96.2%; with MALME-3M melanoma it was 78.6%. Moreover, the growth in the experiment on MDA-MB-231 breast is 90.5%; in the experiment with RXF 393 renal, 92.5%; in the experiment with SF-268 CNS it was 89.1%; with SF-295 CNS, 92.1%; with SF-539 CNS it was 91.7%; in the experiment with UACC-257 melanoma, 101%. Moreover, the growth in the experiment on M14 melanoma is 99.5%.

On to `COc1c(CCC[P+](c2ccccc2)(c2ccccc2)c2ccccc2)cc2c(c1OC)OCO2`, for which the growth in the experiment on NCI-H23 lung is 2.87% (active); in the experiment on NCI-H226 lung, 27%; in the experiment on NCI-H322M lung, 45.4%; in the experiment on HOP-62 NSCLC, 15.1%; with NCI-H460 lung, 5.26% (active); in the experiment on HOP-92 NSCLC, -4.16% (active). Besides, the growth in the experiment with A549/ATCC NSCLC is 40%; in the experiment with 786-0 renal, 21.8%; in the experiment with COLO 205 colon, -55.6% (active); in the experiment on DU-145 prostate, 23.5%; in the experiment with K-562 leukemia it was 12.3%; with MALME-3M melanoma it was 9.97% (active). In addition, the growth was -8.84% (active) in the experiment on MDA-MB-231 breast; 29% in the experiment with RXF 393 renal; 15.4% in the experiment with SF-268 CNS; 20.8% with SF-295 CNS; 20.2% in the experiment with SF-539 CNS; -3.96% (active) with UACC-257 melanoma. The growth with M14 melanoma was 12.2%.
